The nature of assay [1]: BSK_LPS_PGE2: BioMAP Diversity Plus: LPS Assay for Prostaglandin E2 (PGE2) Biomarker Activity (AID 2283082).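 As to AC50: secreted prostaglandin E2 measured by ELISA in LPS-stimulated co-culture.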 The following applies: primary human HUVEC with PBMC; actives raise or lower the signal. In a few lines:
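Compounds were added to the LPS co-culture of endothelium and PBMC, and PGE2 was measured by ELISA after 24 h. Responses in either direction were fitted with DMSO as baseline.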

Read-out in assay [2]: Macrophage colony-stimulating factor (MCSF), CSF1 (gene 1435)
The assay is described as follows: BSK_LPS_MCSF: BioMAP Diversity Plus: LPS Assay for Macrophage colony-stimulating factor (MCSF) Biomarker Activity (AID 2283083). The following applies: primary human HUVEC with PBMC; actives raise or lower the signal. In a few lines:
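Bidirectional fitting against DMSO was applied to M-CSF levels read by ELISA at 24 h post-dose. The system pairs human umbilical vein endothelium with peripheral blood mononuclear cells; parallel SRB staining tracked cytotoxicity.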

Read-out in assay [3]: Tissue Factor, F3 (gene 2152)
The assay is described as follows: BSK_LPS_TissueFactor: BioMAP Diversity Plus: LPS Assay for Tissue Factor Biomarker Activity (AID 2283084). The following applies: primary human HUVEC with PBMC; actives raise or lower the signal. In a few lines:
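Compound was added to an endothelial cell/PBMC co-culture, and after 24 h tissue factor (CD142) was read by ELISA. Gain or loss of signal was fitted against a DMSO baseline, and parallel SRB staining (560 nm) tracked overt cytotoxicity.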

Read-out in assay [4]: Tumor necrosis factor (Homo sapiens) (UniProt P01375)
The assay is described as follows: BSK_LPS_TNFa: BioMAP Diversity Plus: LPS Assay for Tumour Necrosis Factor alpha (TNFa) Biomarker Activity (AID 2283085).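 As to AC50: TNFa protein level quantified by ELISA in the co-culture.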 The following applies: primary human HUVEC with PBMC; actives raise or lower the signal. In a few lines: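 Cells (umbilical vein endothelium plus peripheral blood mononuclear cells) were dosed with chemical, incubated 24 h, then TNFa was quantified by ELISA; values derive from bidirectional fitting with DMSO as baseline.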

Read-out in assay [5]: Vascular cell adhesion molecule 1 (VCAM1), VCAM1 (gene 7412)
The assay is described as follows: BSK_LPS_VCAM1: BioMAP Diversity Plus: LPS Assay for Vascular cell adhesion molecule 1 (VCAM1) Biomarker Activity (AID 2283086). The following applies: primary human HUVEC with PBMC; actives raise or lower the signal. In a few lines: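 Cells are dosed in an LPS-stimulated endothelial/mononuclear co-culture and, after 24 h, VCAM-1 is quantified by ELISA. Activity in either direction is fitted relative to the DMSO negative control.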

Read-out in assay [6]: CD38, CD38 (gene 952)
The assay is described as follows: BSK_SAg_CD38: BioMAP Diversity Plus: SAg Assay for CD38 Biomarker Activity (AID 2283087). The following applies: primary human HUVEC with PBMC; actives raise or lower the signal. In a few lines:
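CD38 quantified by ELISA (fluorescence) in a superantigen-activated endothelial cell–PBMC co-culture at 24 h post-dose. Activity fitted in both directions relative to DMSO; parallel SRB and Alamar Blue cytotoxicity read-outs.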

Read-out in assay [7]: CD69, CD69 (gene 969)
The assay is described as follows: BSK_SAg_CD69: BioMAP Diversity Plus: SAg Assay for CD69 Biomarker Activity (AID 2283089).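 As to AC50: cell surface CD69 protein quantified by ELISA with fluorescence detection.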 The following applies: primary human HUVEC with PBMC; actives raise or lower the signal. In a few lines:
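Primary human vascular co-culture (umbilical vein endothelium with peripheral blood mononuclear cells) exposed to test chemical for 24 h. CD69 levels quantified by fluorescence ELISA; DMSO served as negative control for bidirectional fitting.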

Read-out in assay [8]: Monocyte Chemoattractant Protein-1 (MCP1), CCL2 (gene 6347)
The assay is described as follows: BSK_SAg_MCP1: BioMAP Diversity Plus: SAg Assay for Monocyte Chemoattractant Protein-1 (MCP1) Biomarker Activity (AID 2283090). The following applies: primary human HUVEC with PBMC; actives raise or lower the signal. In a few lines: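 Values derive from bidirectional fitting of ELISA-measured MCP1 against DMSO controls. Readings were taken 24 h after dosing human vascular endothelial cells co-cultured with peripheral blood mononuclear cells under superantigen stimulation.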

Read-out in assay [9]: E-selectin (Homo sapiens) (UniProt P16581)
The assay is described as follows: BSK_SAg_Eselectin: BioMAP Diversity Plus: SAg Assay for Eselectin Biomarker Activity (AID 2283091). The settings on record: primary human HUVEC with PBMC; actives raise or lower the signal. In a few lines:
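Cell-surface E-selectin is read by ELISA at 24 h in the SAg co-culture of HUVEC and PBMC. Curves are fitted in both directions relative to DMSO. Parallel SRB total-protein staining tracks overt toxicity.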

Read-out in assay [10]: Monokine induced gamma interferon (MIG), CXCL9 (gene 4283)
The assay is described as follows: BSK_SAg_MIG: BioMAP Diversity Plus: SAg Assay for Monokine induced gamma interferon (MIG) Biomarker Activity (AID 2283092). The settings on record: primary human HUVEC with PBMC; actives raise or lower the signal. In a few lines:
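Endothelial cells and PBMC were co-cultured, exposed to test chemicals, and sampled 24 h later. MIG was measured by ELISA, and responses were fitted in both directions relative to DMSO.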

A short description of assay [11]: BSK_SAg_PBMCCytotoxicity: PBMC Cytotoxicity Assessment in the BioMAP Diversity Plus: SAg Assay (AID 2283093).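 Also: PBMC viability measured as Alamar Blue reduction fluorescence at 546/580 nm; fitted both ways against DMSO so a hit may be loss or gain of signal.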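 As to AC50: PBMC superantigen activated with SEB plus TSST-1 one hour after compound addition.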 The settings on record: primary human HUVEC with PBMC. In a few lines: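 Alamar Blue reduction (6 h, ex/em 546/580 nm) read after 90 h culture of PBMC pre-dosed 1 h then stimulated with SEB plus TSST-1, 20 ng/mL each. Gain or loss of signal fitted relative to DMSO.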

Read-out in assay [12]: Interleukin-8 (IL8), CXCL8 (gene 3576)
The assay is described as follows: BSK_SAg_IL8: BioMAP Diversity Plus: SAg Assay for Interleukin-8 (IL8) Biomarker Activity (AID 2283094). The following applies: primary human HUVEC with PBMC; actives raise or lower the signal. In a few lines:
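Chemicals were dosed onto a human endothelial–PBMC co-culture, and IL-8 was quantified by ELISA after 24 h. Both increases and decreases were fitted relative to DMSO.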

A short description of assay [13]: BSK_SAg_Proliferation: Cell Proliferation Assessment in the BioMAP Diversity Plus: SAg Assay (AID 2283095).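 Also: relative cell number as total protein by SRB absorbance in sub-confluent culture.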 The following applies: primary human HUVEC with PBMC. In a few lines:
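Absorbance of sulforhodamine B at 560 nm reports total protein in a human vascular endothelial/PBMC co-culture after 96 h chemical exposure. Gain or loss of signal is fitted in both directions against DMSO.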

Assay [14] is described as follows: BSK_SAg_SRB: Viability Assessment in the BioMAP Diversity Plus: SAg Assay (AID 2283096).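 Also: cells read one day after compound addition; hits may be either gain or loss of signal compared with DMSO.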 The settings on record: primary human HUVEC with PBMC. In a few lines:
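SRB absorbance at 560 nm served as the viability read-out. Cells (HUVEC plus peripheral blood mononuclear cells) were TCA-fixed and stained 24 h post-dosing; activity fitted in both directions against DMSO controls.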

Read-out in assay [15]: CD40, CD40 (gene 958)
The assay is described as follows: BSK_SAg_CD40: BioMAP Diversity Plus: SAg Assay for CD40 Biomarker Activity (AID 2283088). The following applies: primary human HUVEC with PBMC; actives raise or lower the signal. In a few lines:
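CD40 is measured by fluorescence ELISA in an endothelial/PBMC primary human co-culture at 24 h post-dose. Fitting is bidirectional, DMSO baseline. Parallel SRB staining (560 nm) flags cytotoxicity.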

The target in assay [16] is human CYP1A2, CYP1A2 (gene 1544) (UniProt P05177). The assay is described as follows: NVS_ADME_hCYP1A2: NovaScreen (NVS) CYP450-related Enzyme Activity (ADME) Assay for human CYP1A2 (AID 2283102; active = hit-call score of the fitted dose curve at least 0.9, where 1 is the maximum;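 as to AC50: potency for inhibition since loss of fluorescence marks reduced CYP1A2 activity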). In a few lines: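 Enzyme activity of insect-cell-expressed human CYP1A2 measured by fluorescence 0.5 h after compound addition, relative to acetonitrile. Compounds first tested in duplicate at 10 uM, actives followed up in concentration series.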
human CYP1A2, CYP1A2 (gene 1544), sequence (P05177 whole entry, looked up): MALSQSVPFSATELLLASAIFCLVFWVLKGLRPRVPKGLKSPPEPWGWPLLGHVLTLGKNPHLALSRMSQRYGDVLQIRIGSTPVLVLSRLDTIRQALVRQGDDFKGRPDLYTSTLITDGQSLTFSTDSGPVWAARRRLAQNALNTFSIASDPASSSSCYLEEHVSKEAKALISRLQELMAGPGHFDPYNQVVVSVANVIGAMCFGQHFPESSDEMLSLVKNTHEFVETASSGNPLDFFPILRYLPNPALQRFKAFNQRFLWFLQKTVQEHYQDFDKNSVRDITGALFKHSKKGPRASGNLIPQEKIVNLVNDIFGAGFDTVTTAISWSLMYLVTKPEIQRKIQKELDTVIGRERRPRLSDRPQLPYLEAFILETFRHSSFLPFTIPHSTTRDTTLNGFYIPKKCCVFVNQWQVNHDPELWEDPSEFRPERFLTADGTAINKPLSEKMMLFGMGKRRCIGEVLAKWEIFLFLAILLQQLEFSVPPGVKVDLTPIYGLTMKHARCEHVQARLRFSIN

Assay [17] has as its target human CYP2A6, CYP2A6 (gene 1548) (UniProt P11509). The assay is described as follows: NVS_ADME_hCYP2A6: NovaScreen (NVS) CYP450-related Enzyme Activity (ADME) Assay for human CYP2A6 (AID 2283099; active = hit-call score of the fitted dose curve at least 0.9, where 1 is the maximum). In a few lines:
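Compounds screened at 10 uM (duplicate) and, if active, titrated to a 20 uM top concentration against insect-cell-expressed CYP2A6. Loss of fluorescent product signal after 0.5 h, relative to acetonitrile baseline, indicates inhibition.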

Assay [18] deals with human CYP1A1, CYP1A1 (gene 1543) (UniProt P04798). The assay is described as follows: NVS_ADME_hCYP1A1: NovaScreen (NVS) CYP450-related Enzyme Activity (ADME) Assay for human CYP1A1 (AID 2283100; active = hit-call score of the fitted dose curve at least 0.9, where 1 is the maximum). In a few lines:
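Chemicals were first tested in duplicate at 10 uM, and those passing a 30% inhibition threshold were rerun as concentration series topping at 20 uM. Fluorescence read-out of recombinant enzyme turnover after 1 h, relative to acetonitrile.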

Assay [19] deals with human CYP2B6, CYP2B6 (gene 1555) (UniProt P20813). The assay is described as follows: NVS_ADME_hCYP2B6: NovaScreen (NVS) CYP450-related Enzyme Activity (ADME) Assay for human CYP2B6 (AID 2283101; active = hit-call score of the fitted dose curve at least 0.9, where 1 is the maximum). In a few lines: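 Cell-free recombinant enzyme assay with a fluorogenic substrate; fluorescence intensity read 1 hour after dosing. Loss of signal relative to acetonitrile negative control indicates inhibition. Primary screen run in duplicate at 10 uM, actives then tested in concentration series.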
human CYP2B6, CYP2B6 (gene 1555), sequence (P20813 whole entry, looked up): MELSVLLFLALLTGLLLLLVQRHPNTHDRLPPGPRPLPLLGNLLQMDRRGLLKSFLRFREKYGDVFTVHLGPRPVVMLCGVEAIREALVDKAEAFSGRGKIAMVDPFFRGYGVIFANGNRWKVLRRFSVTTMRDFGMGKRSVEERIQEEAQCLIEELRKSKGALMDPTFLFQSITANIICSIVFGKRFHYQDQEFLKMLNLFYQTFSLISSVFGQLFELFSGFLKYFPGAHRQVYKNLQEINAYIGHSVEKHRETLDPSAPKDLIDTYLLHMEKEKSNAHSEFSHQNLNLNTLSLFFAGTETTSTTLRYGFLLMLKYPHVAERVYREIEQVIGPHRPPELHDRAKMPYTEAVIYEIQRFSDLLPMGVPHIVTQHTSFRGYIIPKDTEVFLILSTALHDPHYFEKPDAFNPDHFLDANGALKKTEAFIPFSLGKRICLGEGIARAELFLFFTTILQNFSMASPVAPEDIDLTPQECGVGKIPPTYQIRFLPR

Results filed as inconclusive are left out. The source made the active and inactive calls. The calls were made as follows, unless noted: active = hit-call score of the fitted dose curve at least 0.9, where 1 is the maximum; inactive = score below 0.9.

Tumor necrosis factor (Homo sapiens), sequence (P01375 whole entry, looked up): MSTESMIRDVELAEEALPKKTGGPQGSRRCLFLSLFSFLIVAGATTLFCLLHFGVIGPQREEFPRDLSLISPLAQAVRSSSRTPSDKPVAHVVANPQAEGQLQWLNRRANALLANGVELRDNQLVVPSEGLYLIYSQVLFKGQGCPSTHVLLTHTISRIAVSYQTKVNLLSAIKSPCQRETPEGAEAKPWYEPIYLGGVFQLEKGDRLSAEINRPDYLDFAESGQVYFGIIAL
E-selectin (Homo sapiens), sequence (P16581 whole entry, looked up): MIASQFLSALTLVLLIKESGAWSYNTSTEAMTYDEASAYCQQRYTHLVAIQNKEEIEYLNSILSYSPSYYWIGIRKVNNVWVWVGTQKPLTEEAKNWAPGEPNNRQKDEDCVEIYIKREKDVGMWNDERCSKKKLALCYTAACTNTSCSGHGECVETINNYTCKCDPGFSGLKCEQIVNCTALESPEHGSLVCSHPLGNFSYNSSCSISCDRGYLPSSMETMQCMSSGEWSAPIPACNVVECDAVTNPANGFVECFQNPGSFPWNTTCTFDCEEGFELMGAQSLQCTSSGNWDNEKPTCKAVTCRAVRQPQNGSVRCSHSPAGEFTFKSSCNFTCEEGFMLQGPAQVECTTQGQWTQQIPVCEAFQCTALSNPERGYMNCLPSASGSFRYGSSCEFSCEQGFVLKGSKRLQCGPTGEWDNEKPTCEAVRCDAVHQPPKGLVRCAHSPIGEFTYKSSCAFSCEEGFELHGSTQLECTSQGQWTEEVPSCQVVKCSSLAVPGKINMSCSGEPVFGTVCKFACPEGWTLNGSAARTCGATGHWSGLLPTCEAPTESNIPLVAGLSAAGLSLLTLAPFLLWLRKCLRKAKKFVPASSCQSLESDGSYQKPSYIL
human CYP2A6, CYP2A6 (gene 1548), sequence (P11509 whole entry, looked up): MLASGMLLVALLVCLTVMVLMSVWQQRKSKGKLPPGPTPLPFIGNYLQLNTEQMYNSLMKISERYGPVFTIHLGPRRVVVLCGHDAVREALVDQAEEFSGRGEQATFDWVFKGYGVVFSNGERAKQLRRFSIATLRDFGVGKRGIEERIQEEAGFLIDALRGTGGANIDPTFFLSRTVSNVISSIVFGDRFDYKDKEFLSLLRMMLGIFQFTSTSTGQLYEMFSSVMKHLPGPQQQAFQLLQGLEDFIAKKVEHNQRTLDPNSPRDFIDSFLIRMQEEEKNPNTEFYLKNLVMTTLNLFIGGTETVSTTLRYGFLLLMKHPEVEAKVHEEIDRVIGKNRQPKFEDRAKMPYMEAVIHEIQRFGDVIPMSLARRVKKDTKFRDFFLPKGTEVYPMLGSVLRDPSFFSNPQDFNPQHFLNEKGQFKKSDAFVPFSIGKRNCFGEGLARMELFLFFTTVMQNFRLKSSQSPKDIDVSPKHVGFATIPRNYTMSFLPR
human CYP1A1, CYP1A1 (gene 1543), sequence (P04798 whole entry, looked up): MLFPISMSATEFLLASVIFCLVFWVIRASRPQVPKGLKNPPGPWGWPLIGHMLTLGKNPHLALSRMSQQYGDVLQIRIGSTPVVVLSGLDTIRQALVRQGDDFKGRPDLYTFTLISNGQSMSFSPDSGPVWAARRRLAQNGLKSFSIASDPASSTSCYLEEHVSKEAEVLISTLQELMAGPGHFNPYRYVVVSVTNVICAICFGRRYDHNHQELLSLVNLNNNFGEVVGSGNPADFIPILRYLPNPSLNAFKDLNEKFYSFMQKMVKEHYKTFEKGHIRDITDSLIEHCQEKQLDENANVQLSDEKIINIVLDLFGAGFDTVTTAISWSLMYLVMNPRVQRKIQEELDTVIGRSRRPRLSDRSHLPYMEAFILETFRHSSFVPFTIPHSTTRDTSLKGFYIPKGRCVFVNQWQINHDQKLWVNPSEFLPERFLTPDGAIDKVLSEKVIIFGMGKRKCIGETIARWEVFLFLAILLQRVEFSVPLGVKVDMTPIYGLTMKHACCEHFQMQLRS

On to `CC(C)(C)OOC(=O)c1ccccc1`, for which the outcome in assay [1], in assay [2], in assay [3], in assay [4], in assay [5] and in assay [6] was inactive. Besides, the result in [7], in [8], in assay [9], in assay [10], in [11] and in assay [12] was inactive. Also, the result in assay [13] and in assay [14] was inactive.
Take `CCOc1cccc(C2(N3CCN(c4ccccc4)CC3)CCC(C)CC2)c1` (centres undefined): the outcome in [1], in assay [2], in assay [3], in [4], in [5] and in assay [6] was inactive. For the same compound, the result in assay [15], in [7], in assay [8], in [9], in assay [10] and in assay [11] was inactive. For the same compound, the outcome in assay [12], in [13], in assay [14] and in [16] was inactive.
As a reminder, the AC50 is the midpoint of the concentration-response curve, whichever way the signal moves. Turning to `CCCCCCCCn1sccc1=O`, the AC50 in assay [1] is 0.857 µM (active); in [2], 7.58 µM (active); in assay [3], 4.04 µM (active); in assay [4] it was 1.04 µM (active); in assay [5], 6.97 µM (active); in [6], 7.73 µM (active). Further, the half-maximal activity concentration (AC50) in assay [15] was 10.2 µM (active); in [7], 10.7 µM (active); in [8], 11.7 µM (active); in assay [9] it was 12.8 µM (active); in [10], 14.2 µM (active); in assay [11], 3.84 µM (active). Besides, the AC50 in assay [12] is 13.4 µM (active); in assay [13], 1.76 µM (active); in assay [14] it was 20.8 µM (active); in [17] it was 4.74 µM (active); in [19], 0.975 µM (active); in [16] it was 5.97 µM (active). Further, the call in assay [18] was inactive.
With `CC(C)(C)C(O)(CCc1ccc(Cl)cc1)Cn1cncn1` (centres undefined), the outcome in assay [1], in assay [2], in [3], in assay [4], in [5] and in assay [6] was inactive. In addition, the result in [15], in assay [7], in assay [8], in assay [9], in [10] and in assay [11] was inactive. Further, the result in assay [12], in [13], in assay [14], in assay [18], in [19] and in assay [16] was inactive.
As for `Cc1cccc(N)c1N`, the AC50 in [1] is 20 µM (active); in assay [2] it was 7.16 µM (active); in assay [5], 14.3 µM (active); in [16], 6.94 µM (active). The outcome in assay [3], in assay [4], in [6], in [15], in assay [7] and in [8] was inactive. The result in assay [9], in assay [10], in [11], in [12], in assay [13] and in assay [14] was inactive. In addition, the result in assay [17] was inactive.

For the origin of these results see PubChem BioAssay (EPA / NIEHS).
